Measured values taken from PMC4336329 (PLoS ONE, 2015).
In all, about 310,000 compounds went through this assay and about 14,000 (4.5%) showed an effect of 50% or more. The effect is printed as a negative number. This excerpt belongs to a sample that is enriched for strong results.

These compounds were tested against human ether-à-go-go-related gene (hERG) potassium channel (human, UniProt Q12809) (assay: primary screen, population patch clamp on CHO cells stably expressing hERG; higher = less effect of the substance).
Chain of human ether-à-go-go-related gene (hERG) potassium channel (Q12809 whole entry, looked up): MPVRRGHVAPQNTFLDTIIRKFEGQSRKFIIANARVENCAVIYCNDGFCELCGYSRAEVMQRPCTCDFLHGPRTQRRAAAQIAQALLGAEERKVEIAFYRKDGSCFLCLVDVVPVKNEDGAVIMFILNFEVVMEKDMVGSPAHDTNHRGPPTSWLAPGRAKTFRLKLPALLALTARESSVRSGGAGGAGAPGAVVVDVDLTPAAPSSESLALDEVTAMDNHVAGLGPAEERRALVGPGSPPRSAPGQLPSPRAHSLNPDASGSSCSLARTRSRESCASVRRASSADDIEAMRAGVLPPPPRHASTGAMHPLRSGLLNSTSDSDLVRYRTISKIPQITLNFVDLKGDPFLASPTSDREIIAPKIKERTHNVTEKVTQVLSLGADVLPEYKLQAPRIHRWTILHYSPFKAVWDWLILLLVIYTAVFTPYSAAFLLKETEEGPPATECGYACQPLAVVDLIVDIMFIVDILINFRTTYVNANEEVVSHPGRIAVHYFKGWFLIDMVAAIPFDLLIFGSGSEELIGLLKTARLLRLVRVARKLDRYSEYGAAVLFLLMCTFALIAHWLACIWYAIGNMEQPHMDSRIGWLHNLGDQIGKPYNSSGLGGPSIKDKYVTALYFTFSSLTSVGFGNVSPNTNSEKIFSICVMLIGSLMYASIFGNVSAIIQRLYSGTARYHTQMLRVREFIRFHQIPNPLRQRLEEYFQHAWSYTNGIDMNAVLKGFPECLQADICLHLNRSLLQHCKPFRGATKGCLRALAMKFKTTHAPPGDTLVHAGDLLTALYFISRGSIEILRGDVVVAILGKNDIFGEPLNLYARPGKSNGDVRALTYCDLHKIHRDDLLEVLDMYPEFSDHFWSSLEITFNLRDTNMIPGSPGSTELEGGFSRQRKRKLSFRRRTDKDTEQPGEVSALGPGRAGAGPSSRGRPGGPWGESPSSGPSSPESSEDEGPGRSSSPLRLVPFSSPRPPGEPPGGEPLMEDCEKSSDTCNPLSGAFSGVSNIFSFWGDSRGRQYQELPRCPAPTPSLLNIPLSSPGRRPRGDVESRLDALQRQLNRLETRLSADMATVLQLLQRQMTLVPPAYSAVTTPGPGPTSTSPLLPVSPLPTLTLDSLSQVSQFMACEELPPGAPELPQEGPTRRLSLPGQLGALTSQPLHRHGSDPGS
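Note: peak tail current of the secondary pulse compared with the same well before compound.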

Going from CCCCCCCC1c2c(c(C)c(C)oc2=O)Oc2c(C)c(C)oc(=O)c21 to CCN(CC)CCCNC(=O)Cn1ncc2c(=O)oc3ccc(C)cc3c21, the “hERG current change (%, negative = inhibition) at 10uM” value falls from 11.9% to -7.17%.

First: CCN1C(=O)[C@H]2[C@@H](c3ccc(-c4ccc(OC)cc4)cc3)N[C@@](Cc3ccccc3)(C(=O)OC)[C@H]2C1=O.O=C(O)C(F)(F)F
Second: COc1ccc(-n2nc(C(=O)NCC(=O)Nc3ccccn3)c3ccccc3c2=O)cc1
The “hERG current change (%, negative = inhibition) at 10uM” value of the first is lower: 3.09% for the first, 10.6% for the second.

Going from CCc1ccc(CN(C)C(=O)CCc2nnc(-c3ccc(-c4ccccc4)cc3)o2)nc1 to CN(Cc1ccon1)C(=O)CCc1nnc(Cc2ccc(-c3ccccc3)cc2)o1, the “hERG current change (%, negative = inhibition) at 10uM” value rises from -65.1% to -20%.

Going from CCc1ccc(CN(C)C(=O)CCc2nnc(CCc3ccccc3OC)o2)nc1 to CCOc1ccc(CCNC(=O)COC(=O)/C=C/c2ccc(OC(F)F)c(OC)c2)cc1OCC, the “hERG current change (%, negative = inhibition) at 10uM” value falls from -1.47% to -15.2%.

Compared with Cc1cccc(C)c1NC(=O)C(=O)NCCOc1ccc(Cl)cc1, Cc1ccc(OCCCC(=O)Nc2ccc(S(=O)(=O)N3CCOCC3)cc2)cc1 is higher in “hERG current change (%, negative = inhibition) at 10uM” value: -26% for the first, -25.7% for the second.

Going from CCN(C(=S)Nc1cccc(C)c1)c1ccccc1 to Cc1ccccc1NC(=S)N(Cc1cccs1)C1CCCC1, the “hERG current change (%, negative = inhibition) at 10uM” value falls from 13.2% to 5.42%.

Going from COc1ccc(/C=C(\NC(=O)c2ccco2)C(=O)NCc2ccco2)cc1 to CC(=O)Oc1ccc(/C=C(\NC(=O)c2ccco2)C(=O)NCc2ccco2)cc1, the “hERG current change (%, negative = inhibition) at 10uM” value falls from 8.89% to -52%.

Going from O=C(NCc1ccco1)/C(=C/c1ccc(Br)cc1)NC(=O)c1ccco1 to O=C(NCc1ccccc1)/C(=C\c1ccc(O)cc1)NC(=O)c1ccco1, the “hERG current change (%, negative = inhibition) at 10uM” value falls from 0.657% to -20.7%.

First: CC(=O)Oc1ccc(/C=C(\NC(=O)c2ccco2)C(=O)NCc2ccccc2)cc1
Second: CC(=O)Oc1ccc(/C=C(\NC(=O)c2ccco2)C(=O)Nc2ccc(C(C)=O)cc2)cc1
The “hERG current change (%, negative = inhibition) at 10uM” value of the first is lower: -68.3% for the first, -26.2% for the second.

First: Cc1cccc(C(=O)N2CCC(N3CCC(C(=O)N4CCOCC4)CC3)CC2)c1
Second: C=CCn1c(SCC(=O)N2CCOCC2)nc2ccccc2c1=O
The “hERG current change (%, negative = inhibition) at 10uM” value of the first is higher: -9.81% for the first, -28.4% for the second.

Going from Cc1ccc(S(=O)(=O)/N=c2\scc(C)n2C)cc1 to Cc1nc(N2CCN(S(=O)(=O)c3ccc(F)cc3)CC2)c2c(-c3cccs3)csc2n1, the “hERG current change (%, negative = inhibition) at 10uM” value rises from 0.491% to 11.6%.

First: O=C1CN(C(=O)COc2ccc(Cl)cc2Cl)c2ccccc2N1
Second: O=C1CN(C(=O)COc2ccc(F)cc2Cl)c2ccccc2N1
The “hERG current change (%, negative = inhibition) at 10uM” value of the first is higher: 14.2% for the first, -19.5% for the second.

Compared with O=C1CN(C(=O)COc2ccc([N+](=O)[O-])cc2Cl)c2ccccc2N1, O=C(O)c1cc(NS(=O)(=O)c2ccc(NCc3ccccc3)c([N+](=O)[O-])c2)cc(C(=O)O)c1 is higher in “hERG current change (%, negative = inhibition) at 10uM” value: -61.2% for the first, 20.9% for the second.

Compared with CC1(C)CC(=O)C=C(C(=O)NC2CCCc3c2cnn3-c2cc(F)cc(F)c2)O1 (centres unmarked), C=CCn1c(SCC(=O)N2CCc3ccccc3C2)nc2sc(C)cc2c1=O is lower in “hERG current change (%, negative = inhibition) at 10uM” value: -2.03% for the first, -7.46% for the second.

Going from COC(=O)N/N=C(\C)c1ccccc1OC(F)F to Cn1nc(C(F)(F)F)c(-c2ccccc2)c1NC(=O)c1ccco1, the “hERG current change (%, negative = inhibition) at 10uM” value falls from 1.52% to -3.07%.

Going from COc1ccc(C[C@H]2CN3C(=NC[C@@H]3C(C)C)N2C[C@H](C)NC(=O)c2ccc(C)c(Br)c2)cc1 to Cc1ccc(C(=O)N[C@@H](C)CN2C3=NC[C@H](C(C)C)N3C[C@H]2Cc2ccc(O)cc2)cc1Br, the “hERG current change (%, negative = inhibition) at 10uM” value falls from -74.5% to -77.7%.

Compared with COc1ccc(C[C@@H]2CN3C(=NC[C@@H]3C)N2C[C@H](C)NC(=O)c2ccc(C)c(Br)c2)cc1, COCCn1c(SCC(=O)N2CCc3ccccc3C2)nc2ccccc2c1=O is higher in “hERG current change (%, negative = inhibition) at 10uM” value: -74.8% for the first, -43.8% for the second.

Compared with CCCOP(=O)(c1ccc(N(C)C)cc1)C(O)c1ccc(N(C)C)cc1 (centres unmarked), COC(=O)COc1ccc(C(c2c(C)[nH][nH]c2=O)c2c(C)[nH][nH]c2=O)cc1 is higher in “hERG current change (%, negative = inhibition) at 10uM” value: 12.8% for the first, 15.1% for the second.

First: c1ccc2sc(-c3ccc4c(c3)OCO4)nc2c1
Second: O=C(Nc1oc2ccccc2c(=O)c1-c1ccc(Cl)cc1)c1ccco1
The “hERG current change (%, negative = inhibition) at 10uM” value of the first is higher: -3.16% for the first, -20.4% for the second.

First: CCOc1ccc(C2CC(c3cccc(OC)c3OC)n3nnnc3N2)cc1Cl (centres unmarked)
Second: Cc1ccc(-n2nnnc2Sc2nc([N+](=O)[O-])nn2C)c(C)c1
The “hERG current change (%, negative = inhibition) at 10uM” value of the first is higher: -19.2% for the first, -27.6% for the second.

First: CN(C(=O)c1ccc(C#N)cc1)c1nnc(-c2cnccn2)s1
Second: Cn1nc(C(F)(F)F)c(-c2ccc(Br)cc2)c1NC(=O)c1cccnc1
The “hERG current change (%, negative = inhibition) at 10uM” value of the first is lower: -8.93% for the first, 0.61% for the second.

First: COc1ccc(CN2CN(C3CCCC3)CSC2=S)cc1
Second: CCn1c(SCC(=O)N2CCCCCC2)nc2ccccc2c1=O
The “hERG current change (%, negative = inhibition) at 10uM” value of the first is higher: 2.66% for the first, -10.4% for the second.

First: C=CCn1c(SCC(=O)N2CCc3ccccc3C2)nc2ccccc2c1=O
Second: C=CCn1c(SCC(=O)N2CCCCCC2)nc2ccccc2c1=O
The “hERG current change (%, negative = inhibition) at 10uM” value of the first is lower: -61.5% for the first, -59.2% for the second.

Going from CCn1cc(S(=O)(=O)N2CCN(c3ccc(Cl)cc3)CC2)cn1 to Cn1nc(C(F)(F)F)c(-c2ccc(F)cc2)c1NC(=O)c1ccco1, the “hERG current change (%, negative = inhibition) at 10uM” value falls from 7.96% to -32.8%.

Going from O=C(Nc1oc2ccccc2c(=O)c1-c1ccc(Br)cc1)c1ccco1 to Cc1ccc(-c2c(NC(=O)c3ccco3)oc3ccccc3c2=O)cc1, the “hERG current change (%, negative = inhibition) at 10uM” value rises from -52.5% to 10.1%.

Going from Cn1nc(C(F)(F)F)c(-c2cccc(C(F)(F)F)c2)c1NC(=O)c1ccco1 to Cn1nc(C(F)(F)F)c(-c2cccc(C(F)(F)F)c2)c1NC(=O)c1cccnc1, the “hERG current change (%, negative = inhibition) at 10uM” value rises from -66.6% to -6.76%.

With Cn1nc(C(F)(F)F)c(-c2ccc(Br)cc2)c1NC(=O)c1ccco1 the “hERG current change (%, negative = inhibition) at 10uM” value was -63.5%.
